GLP1R cytotox – cytotoxicity in counter-screen for GLP-1R inverse agonists; HEK293 cAMP-luciferase reporter cells, luminescence, 24 h; Potency, µM (doses to about 38.3 µM), without a hit: at the highest dose activity change, negative = inhibition, usual class: inhibitors; 0.13% of 410,000 active; AID 624418;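 note: loss of luciferase light is scored as toxicity; % is set by controls: 0 for no effect and ±100 for the full control effect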
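To flag toxic compounds, the library was rerun on cells for 24 hr at 37 deg C and 5% CO2. Viability-linked luminescence was captured 12 min after adding luciferase detection reagent.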
GLP-1R agonist – GLP-1 receptor (human) agonism; P43220; HEK293 GLP-1R CRE-luciferase, luminescence, 4-6 h; cells express a hypersensitive GLP-1R form; Potency, µM (top dose mostly 45.6 µM), for the others: at the highest dose activation, most hits filed as activators; 0.007% of 380,000 active; note: % of control where 0% means no effect
Target sequence (P43220 whole entry, looked up): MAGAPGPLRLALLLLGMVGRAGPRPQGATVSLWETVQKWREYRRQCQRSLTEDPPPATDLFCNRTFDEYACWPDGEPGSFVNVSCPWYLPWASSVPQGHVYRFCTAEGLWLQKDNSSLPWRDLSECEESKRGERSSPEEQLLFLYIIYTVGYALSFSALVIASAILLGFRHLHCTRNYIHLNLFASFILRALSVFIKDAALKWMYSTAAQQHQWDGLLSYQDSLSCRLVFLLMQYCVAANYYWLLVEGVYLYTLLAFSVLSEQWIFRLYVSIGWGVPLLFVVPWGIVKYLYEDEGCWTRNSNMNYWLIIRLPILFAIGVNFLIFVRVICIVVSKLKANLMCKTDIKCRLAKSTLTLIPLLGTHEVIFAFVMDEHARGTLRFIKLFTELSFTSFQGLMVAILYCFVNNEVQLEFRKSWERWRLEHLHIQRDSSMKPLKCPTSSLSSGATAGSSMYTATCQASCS
GLP1R inv ag – acts as inverse agonist at human GLP-1 receptor. P43220. HEK293 GLP-1R CRE-luciferase, luminescence, 24 h; GLP-1R form is constitutively active. Potency, µM (series often up to 38.3 µM), without a hit: at the top dose activity change, negative = inhibition, hits mostly inhibitors. 1.6% of 410,000 active; note: % is set by controls: 0 for no effect and ±100 for the full control effect; nearly all actives have a fitted effect of over 55% in size
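Readout was luciferase luminescence, measured 12 min after detection reagent at room temperature. Beforehand, GLP-1R reporter HEK293 cells had sat 12 h, then received compounds for 24 hr at 37 deg C.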
An asterisk follows results filed as active; u = inconclusive; x = no result shown. Sampled rows, rich in hits. Any-hit rate of the full collection: about 1.7%. Calls come from the whole dose curve; as a rule, active = well fitted curve in the direction sought with a large enough effect; inconclusive = small, poorly fitted or top-dose-only effect, or another doubt; inactive = no such curve, though single readings can be large; an effect the other way counts as inactive or inconclusive. Potency is the fitted concentration of half-maximal effect.

SMILES | GLP1R cytotox | GLP-1R agonist | GLP1R inv ag
Cc1cc(C)c2nc(N3CCC(C(=O)N4CCN(C(=O)c5ccco5)CC4)CC3)sc2c1 | -1.8% | 2.3% | 7.94µM*
CS(=O)(=O)N(CC(=O)NCCSCc1c(F)cccc1Cl)c1ccc2c(c1)OCO2 | -11.9% | 8.0% | 0.5%
O=C(c1ccc(Br)cc1)C(CN1CCOCC1)c1ccccc1 (stereo not given) | u | -5.8% | u
C=CCOc1ccccc1CN1CCC(Oc2ccc(C(=O)N3CCCC3)cc2)CC1 | -24.0% | 0.9% | u
Cc1nc(N2CCN(c3ccccn3)CC2)c2c(C)c(C(=O)Nc3ccc(Br)cc3C)sc2n1 | -6.2% | -0.3% | 7.2%
CCOC(=O)c1cnc(-n2nc(C)cc2C)nc1NCc1ccccc1 | u | -1.9% | 3.55µM*
CCNC1=C(Cl)C(=O)c2ccccc2C1=O | u | -3.3% | u
CCN1CCSc2ccc(C(=O)NCc3ccccc3C)cc21 | -1.6% | -4.1% | u
CCNc1ccc(Br)cc(C(=O)/C=C/c2ccc(Cl)cc2)c1=O | -13.3% | 0.1% | 2.82µM*
CC(C)(C)c1ccc(Cn2c(=O)cnc3ccccc32)cc1 | u | 7.5% | 5.01µM*
Cc1ccc(C(c2ccc(C)o2)c2cccc([N+](=O)[O-])c2O)o1 | 0.8% | -15.3% | u
CCOC(=O)c1c(C)[nH]c(C)c1C(=O)COC(=O)c1cccs1 | -2.9% | 0.5% | 1.5%
CCOc1ccc(N2CC(NC(=O)C3CCCCC3)CC2=O)cc1 (stereo not given) | -2.9% | x | 4.7%
O=C(Nc1ccccc1)c1ccc2c(c1)CCN2S(=O)(=O)c1ccccc1 | 0.0% | -8.7% | u
Cc1cc(Nc2cc(Cl)ccc2C)n2nc(Cc3ccccc3)nc2n1 | -0.9% | x | -10.6%
CSC(=Nc1ccccc1)N=C(SCc1ccccc1)N(C)C | 5.62µM* | -24.1% | 3.55µM*
CCOC(=O)c1c(CC(C)C)csc1NC(C)=O | -12.8% | 16.2% | u
COCCNC(=O)Cn1c(=O)n(-c2ccc(C)c(C)c2)c(=O)c2c3c(sc21)CCCCC3 | -0.2% | 0.2% | 13.2%
CC(C)(C)NC(=O)CSc1ncnc2c1nnn2Cc1ccccc1Cl | -27.1% | -11.3% | 3.98µM*
O=C1NC(=O)C2C3C=CC(C3)C12 (stereo not given) | x | -1.1% | x
Cc1ccc(F)cc1NC(=O)Cn1c(=O)nc(-c2ccccc2F)c2cc(Cl)ccc21 | 4.4% | x | 5.8%
CSCCC(NC(=O)c1ccccc1)C(=O)N1CCN(C(=O)c2ccccc2)CC1 (stereo not given) | 0.1% | -2.2% | 10.6%
O=C(OCc1nnc(-c2ccccc2)o1)c1cn(-c2ccccc2)nc1-c1ccccc1 | 6.8% | -0.9% | 12.6µM*
COc1ccc(-c2ccc(SCC(=O)c3ccccc3)nn2)cc1OC | -0.2% | 10.2% | 65.2%
COc1cccc(NC(=O)C(Cc2ccccc2)n2cccc2)c1 (stereo not given) | -5.0% | 5.0% | 11.2µM*
SMILES | GLP1R cytotox | GLP-1R agonist | GLP1R inv ag
CCc1ccc(OCCNC(=O)c2ccccc2SCc2ccc(F)cc2)cc1 | -3.7% | -2.5% | 8.91µM*
COc1ccc(-c2nc(CS(=O)CC(=O)NC(C)CCc3ccccc3)c(C)o2)cc1OC (stereo not given) | 2.6% | 27.4% | 30.9%
CCNC(=O)C1Cc2ccccc2CN1S(=O)(=O)c1ccc(F)cc1 (stereo not given) | 3.7% | -2.7% | 6.4%
CC(CSC(=O)c1ccccc1)C(=O)N1CC(Sc2ccccc2)CC1C(=O)O (stereo not given) | x | 3.4% | x
CC(=O)c1cccc(Nc2c3c(nc4ccccc24)CCC3)c1 | 10.2% | 12.2% | u
O=C1N(c2ccccc2)C(c2ccc(Cl)cc2)N2CCCN12 (stereo not given) | -8.1% | 0.1% | u
Cc1ccc(C)c(N2CCN(C(=O)c3ccc(CS(=O)Cc4ccc(Cl)cc4)o3)CC2)c1 (stereo not given) | -22.5% | -3.8% | 10µM*
COc1ccc(C)c2sc(NC(=O)c3ccc(S(=O)(=O)N(C)C)cc3)nc12 | 2.1% | 7.2% | 4.2%
CC1CCCCC1NC(=O)CO/N=C/c1ccccc1OC(F)F (stereo not given) | -0.1% | 25.4% | 10µM*
COC(=O)c1c(NC(NC(=O)C(C)(C)C)C(Cl)(Cl)Cl)sc2c1CCC2 (stereo not given) | -3.1% | -5.6% | u
Cc1ccc(CN(C)C(=O)c2ccccc2Sc2ccccc2C#N)cc1 | 2.0% | 6.3% | 10µM*
O=C(NCc1ccccc1)c1ccc2c(c1)N(Cc1ccc(F)cc1)CCS2 | -1.5% | x | 5.62µM*
CS(=O)(=O)c1cccc(C(=O)OCC(=O)NC(=O)Nc2ccccc2F)c1 | 5.2% | 13.0% | 12.9%
Cc1ccc(SCC(=O)NCCSCc2ccccc2)cc1 | -14.1% | -2.9% | -14.1%
COc1ccc(S(=O)(=O)N2CCCCC2)cc1NC(=O)CCNC(=O)c1ccc(Cl)cc1 | 8.4% | 1.6% | -9.1%
COc1ccc(-c2nc(CS(=O)(=O)CC(=O)NCCCc3ccccc3)c(C)o2)cc1 | 0.0% | 15.6% | -9.0%
CC(Oc1ccc(Cl)cc1C(N)=O)C(=O)N1CCc2ccccc21 (stereo not given) | -0.9% | 0.0% | -17.9%
CNC(=O)C[C@H]1C(=O)N(C2CCCCC2)C[C@@H]1c1ccc(Br)cc1 | 4.1% | 8.0% | -29.2%
Cc1cc(S(=O)(=O)N2CCOCC2)ccc1OCC(=O)Nc1ccc(Br)cc1F | -0.6% | 0.1% | -4.6%
FC(F)(F)c1ccc(-c2cccc3c2C2CC3CCN2Cc2ccc3c(c2)OCO3)cc1 (stereo not given) | -0.6% | -5.6% | 10.0%
Cc1ccc(S(=O)(=O)N2CCCCC2)cc1NC(=O)c1cnccn1 | -3.2% | 7.3% | 11.7%
O=C(Nc1ccc(Cl)cc1Cl)NC1CCN(S(=O)(=O)c2ccc(F)cc2)CC1 | -15.6% | 6.7% | 18.6%
Cc1ccc(S(=O)(=O)N(Cc2ccccc2)Cc2ccco2)cc1 | 15.1% | -7.8% | 11.2µM*
O=C(CSCC(=O)N1CCCCC1)Nc1nc(-c2ccccc2)c(-c2ccccc2)s1 | -5.3% | -2.9% | 5.62µM*
CC1=CC(C)(C)Nc2ccc(Cc3ccc4c(c3)C(C)=CC(C)(C)N4)cc21 | -15.4% | -0.6% | 2.82µM*
C[C@@]12C(=O)N(c3ccc(F)cc3)C(=O)N1[C@@H]1c3ccccc3OC[C@@H]1[C@H]2c1ccccc1 | -6.5% | -0.2% | 10µM*
COc1cccc(NC(=O)CN(C)C(=O)c2cccc(S(=O)(=O)N3CC4(C)CC3CC(C)(C)C4)c2)c1 (stereo not given) | 2.3% | 9.1% | 2.5%
Cc1cc(C)n(-c2nc3ccccc3nc2N2CCC(C)CC2)n1 | 27.9% | -1.2% | 0.0%
FC(F)(F)Oc1ccccc1C(c1nnnn1C1CCCC1)N1CCN(C/C=C/c2ccccc2)CC1 (stereo not given) | 0.2% | 15.5% | -4.2%
Cc1ccc(S(=O)(=O)N2CCOCC2)cc1NC(=O)COC(=O)CNC(=O)c1ccc(Oc2ccccc2)cc1 | 11.9% | 3.4% | 16.8%

Screening data (PubChem)
